Results from PubChem BioAssay (NCATS).
Where “and” joins values, the source holds several entries; their conditions need not be identical. Equal values may be shown once. Records with an inconclusive call do not appear. Calls of active or inactive are those of the source. The call rests on the fitted dose curve.

Tested on: not listed separately
Assay: qHTS assay for small molecule agonists of retinoid X receptor alpha signaling (AID 588544)
Settings: HEK293T RXRa-UAS-bla, beta-lactamase reporter, 18 h; 530 nm emission
Work on `CCCCCCCCCCCCCC(=O)OC(C)C` yielded a max response of -13.5%. Work on `CCCCCCCCCCCCCCCC(=O)O` yielded a max response of -15.5%. `OC[C@H]1O[C@@H]2O[C@H]3[C@H](O)[C@@H](O)[C@@H](O[C@H]4[C@H](O)[C@@H](O)[C@@H](O[C@H]5[C@H](O)[C@@H](O)[C@@H](O[C@H]6[C@H](O)[C@@H](O)[C@@H](O[C@H]7[C@H](O)[C@@H](O)[C@@H](O[C@H]8[C@H](O)[C@@H](O)[C@@H](O[C@H]1[C@H](O)[C@H]2O)O[C@@H]8CO)O[C@@H]7CO)O[C@@H]6CO)O[C@@H]5CO)O[C@@H]4CO)O[C@@H]3CO` gave a max response of 2.91%. With `CCCCCCCCCCCCCCCCO` the max response was 2.95%. In the case of `CCOc1ccc(NC(C)=O)cc1`, the max response is reported as 2.99% and -14.4%. `CC1(C)OC[C@@H]2O[C@@]3(C(=O)O)OC(C)(C)O[C@H]3[C@@H]2O1` showed a max response of 0.747%. `CCOc1ccccc1C(N)=O` showed a max response of -15.7%. Molecule `CN(C)C(=O)Nc1ccc(Cl)c(Cl)c1` has a max response of -0.181%. `C#C[C@]1(O)CC[C@H]2[C@@H]3CCC4=Cc5oncc5C[C@]4(C)[C@H]3CC[C@@]21C` gave a max response of 27%. With `CCCN(CCC)S(=O)(=O)c1ccc(C(=O)O)cc1` the max response was -13.7% and -10.4%. With `CCCCC(CC)COC(=O)c1ccc(N(C)C)cc1` (stereo unspecified) the max response was -13.5%. Work on `COc1ccc(C(Cl)=C(c2ccc(OC)cc2)c2ccc(OC)cc2)cc1` yielded a max response of -9.29%. In the case of `O=C(O)c1ccc(S(=O)(=O)N(Cl)Cl)cc1`, the max response is reported as -8.23%. For `Oc1ccc(Cl)cc1Cc1cc(Cl)ccc1O`, the max response was -27.5% and -0.357%. Work on `NC(=O)c1ccccc1O` yielded a max response of -2.87%. With `CCCCCCCC/C=C\CCCCCCCCN` the max response was -3%. Molecule `NCCNc1cccc2ccccc12` has a max response of 15.9%. For `C/C=C/c1ccc(O)c(OC)c1`, the max response was -13.6% and -6.37%. With `CCCCCCCCOc1ccc(C(=O)c2ccccc2)c(O)c1` the max response was -1.02%. In the case of `CCCCOC(=O)CC(CC(=O)OCCCC)(OC(C)=O)C(=O)OCCCC`, the max response is reported as 10.7%.

Target: Retinoic acid receptor RXR-alpha (Homo sapiens) (UniProt P19793)
Sequence (P19793 whole entry, looked up): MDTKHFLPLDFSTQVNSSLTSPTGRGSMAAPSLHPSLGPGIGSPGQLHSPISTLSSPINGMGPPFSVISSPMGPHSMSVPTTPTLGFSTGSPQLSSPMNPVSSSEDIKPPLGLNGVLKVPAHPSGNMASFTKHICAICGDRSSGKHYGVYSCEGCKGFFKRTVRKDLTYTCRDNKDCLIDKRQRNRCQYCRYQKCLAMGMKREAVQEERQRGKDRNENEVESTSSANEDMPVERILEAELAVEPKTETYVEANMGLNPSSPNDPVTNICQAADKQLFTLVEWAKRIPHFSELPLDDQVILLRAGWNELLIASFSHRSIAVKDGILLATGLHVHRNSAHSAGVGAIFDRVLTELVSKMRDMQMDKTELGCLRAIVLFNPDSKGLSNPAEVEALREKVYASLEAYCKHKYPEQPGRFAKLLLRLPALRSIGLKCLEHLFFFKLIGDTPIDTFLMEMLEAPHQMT
Assay: as above
Settings: HEK293T RXRa-UAS-bla, beta-lactamase reporter, 18 h; series mostly up to 76.7 µM
With `CCCCCCCCCCCCCC(=O)OC(C)C` the outcome was “inactive”. In the case of `CCCCCCCCCCCCCCCC(=O)O`, the outcome is reported as “inactive”. In the case of `OC[C@H]1O[C@@H]2O[C@H]3[C@H](O)[C@@H](O)[C@@H](O[C@H]4[C@H](O)[C@@H](O)[C@@H](O[C@H]5[C@H](O)[C@@H](O)[C@@H](O[C@H]6[C@H](O)[C@@H](O)[C@@H](O[C@H]7[C@H](O)[C@@H](O)[C@@H](O[C@H]8[C@H](O)[C@@H](O)[C@@H](O[C@H]1[C@H](O)[C@H]2O)O[C@@H]8CO)O[C@@H]7CO)O[C@@H]6CO)O[C@@H]5CO)O[C@@H]4CO)O[C@@H]3CO`, the outcome is reported as “inactive”. For `CCCCCCCCCCCCCCCCO`, the outcome was “inactive”. With `CCOc1ccc(NC(C)=O)cc1` the outcome was “inactive”. With `CC1(C)OC[C@@H]2O[C@@]3(C(=O)O)OC(C)(C)O[C@H]3[C@@H]2O1` the outcome was “inactive”. In the case of `CCOc1ccccc1C(N)=O`, the outcome is reported as “inactive”. With `CN(C)C(=O)Nc1ccc(Cl)c(Cl)c1` the outcome was “inactive”. With `C#C[C@]1(O)CC[C@H]2[C@@H]3CCC4=Cc5oncc5C[C@]4(C)[C@H]3CC[C@@]21C` the outcome was “inactive”. In the case of `CCCN(CCC)S(=O)(=O)c1ccc(C(=O)O)cc1`, the outcome is reported as “inactive”. With `CCCCC(CC)COC(=O)c1ccc(N(C)C)cc1` (stereo unspecified) the outcome was “inactive”. In the case of `COc1ccc(C(Cl)=C(c2ccc(OC)cc2)c2ccc(OC)cc2)cc1`, the outcome is reported as “inactive”. In the case of `O=C(O)c1ccc(S(=O)(=O)N(Cl)Cl)cc1`, the outcome is reported as “inactive”. In the case of `Oc1ccc(Cl)cc1Cc1cc(Cl)ccc1O`, the outcome is reported as “inactive”. For `NC(=O)c1ccccc1O`, the outcome was “inactive”. For `CCCCCCCC/C=C\CCCCCCCCN`, the outcome was “inactive”. For `NCCNc1cccc2ccccc12`, the outcome was “inactive”. With `C/C=C/c1ccc(O)c(OC)c1` the outcome was “inactive”. In the case of `CCCCCCCCOc1ccc(C(=O)c2ccccc2)c(O)c1`, the outcome is reported as “inactive”. With `CCCCOC(=O)CC(CC(=O)OCCCC)(OC(C)=O)C(=O)OCCCC` the outcome was “inactive”.

Target: Thyroid hormone receptor beta (Homo sapiens) (UniProt P10828)
Sequence (P10828 whole entry, looked up): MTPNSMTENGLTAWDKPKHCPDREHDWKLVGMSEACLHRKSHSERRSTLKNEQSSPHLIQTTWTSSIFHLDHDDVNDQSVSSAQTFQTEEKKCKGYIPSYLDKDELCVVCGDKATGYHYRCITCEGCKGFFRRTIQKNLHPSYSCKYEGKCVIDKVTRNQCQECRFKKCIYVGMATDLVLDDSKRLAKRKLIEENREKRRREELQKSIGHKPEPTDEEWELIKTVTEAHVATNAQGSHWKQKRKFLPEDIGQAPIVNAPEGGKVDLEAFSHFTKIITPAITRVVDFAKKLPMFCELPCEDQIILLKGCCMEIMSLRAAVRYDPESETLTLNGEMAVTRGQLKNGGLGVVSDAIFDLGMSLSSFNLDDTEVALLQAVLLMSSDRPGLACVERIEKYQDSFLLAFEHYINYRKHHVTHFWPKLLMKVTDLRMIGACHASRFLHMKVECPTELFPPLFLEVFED
Assay: qHTS assay for small molecule agonists of thyroid hormone receptor beta signaling (AID 588545);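 further: 0% = DMSO only and 100% = 10 nM T3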
Settings: TR-UAS-bla GripTite HEK 293, beta-lactamase ratio, agonist mode, 18 h, percent of T3 response, DMSO as zero; series mostly up to 76.7 µM
Summary of the method: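 Beta-lactamase reporter activity under TR response element control is measured in HEK 293 cells after 18 hrs compound exposure. Signal is ratiometric CCF4 fluorescence, 460/530 nm.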
In the case of `CC1(COc2ccc(CC3SC(=O)NC3=O)cc2)CCCCC1` (stereo unspecified), the outcome is reported as “inactive”. With `CCCCCCCCCCCCCC(=O)OC(C)C` the outcome was “inactive”. For `CCCCCCCCCCCCCCCC(=O)O`, the outcome was “inactive”. With `OC[C@H]1O[C@@H]2O[C@H]3[C@H](O)[C@@H](O)[C@@H](O[C@H]4[C@H](O)[C@@H](O)[C@@H](O[C@H]5[C@H](O)[C@@H](O)[C@@H](O[C@H]6[C@H](O)[C@@H](O)[C@@H](O[C@H]7[C@H](O)[C@@H](O)[C@@H](O[C@H]8[C@H](O)[C@@H](O)[C@@H](O[C@H]1[C@H](O)[C@H]2O)O[C@@H]8CO)O[C@@H]7CO)O[C@@H]6CO)O[C@@H]5CO)O[C@@H]4CO)O[C@@H]3CO` the outcome was “inactive”. For `CCCCCCCCCCCCCCCCO`, the outcome was “inactive”. For `CCOc1ccc(NC(C)=O)cc1`, the outcome was “inactive”. With `CC1(C)OC[C@@H]2O[C@@]3(C(=O)O)OC(C)(C)O[C@H]3[C@@H]2O1` the outcome was “inactive”. With `C=C[C@@]1(C)CC(=O)[C@]2(O)[C@@]3(C)[C@@H](O)CCC(C)(C)[C@@H]3[C@H](O)[C@H](OC(C)=O)[C@@]2(C)O1` the outcome was “inactive”. In the case of `CN(C)C(=O)Nc1ccc(Cl)c(Cl)c1`, the outcome is reported as “inactive”. With `CCCN(CCC)S(=O)(=O)c1ccc(C(=O)O)cc1` the outcome was “inactive”. For `CCCCC(CC)COC(=O)c1ccc(N(C)C)cc1` (stereo unspecified), the outcome was “inactive”. For `COc1ccc(C(Cl)=C(c2ccc(OC)cc2)c2ccc(OC)cc2)cc1`, the outcome was “inactive”. For `O=C(O)c1ccc(S(=O)(=O)N(Cl)Cl)cc1`, the outcome was “inactive”. For `COc1ccc(C(=O)c2ccccc2)c(O)c1`, the outcome was “inactive”. For `Oc1ccc(Cl)cc1Cc1cc(Cl)ccc1O`, the outcome was “inactive”. With `NC(=O)c1ccccc1O` the outcome was “inactive”. In the case of `CCCCCCCC/C=C\CCCCCCCCN`, the outcome is reported as “inactive”. With `CC(C)(C)CC(C)(C)c1ccc(O)c(-n2nc3ccccc3n2)c1` the outcome was “inactive”. For `NCCNc1cccc2ccccc12`, the outcome was “inactive”. For `CCCCCCCCOc1ccc(C(=O)c2ccccc2)c(O)c1`, the outcome was “inactive”. In the case of `CCCCOC(=O)CC(CC(=O)OCCCC)(OC(C)=O)C(=O)OCCCC`, the outcome is reported as “inactive”.
